Experimental data taken from PubChem BioAssay (NCI).
Compounds without any hit were thinned out: in the full panel of roughly 83,000, 20% have a hit.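 The endpoint reported here, percent growth, reads 100 for growth as untreated, 0 for no net growth and -100 for all cells dead.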 Values without a mark were called inactive. Calls of active or inactive are those of the source. The calls were made as follows: active = growth percent below 10; inactive = the rest.

Test system: MDA-MB-468 breast
Test: NCI-60 one-dose screen, 48 h (100 = growth as untreated, 0 = no growth, -100 = all killed)
Details: 10 µM unless noted

| SMILES | growth |
| --- | --- |
| O=C1CCCN1c1cccc2cccnc12 | 98.8% |
| O=c1c(N=Nc2nccs2)c(-c2ccccc2)[nH]n1-c1nc(-c2ccccc2)cs1 | 29% |
| CC(=O)c1cc(C(=O)N2c3ccccc3Sc3ccccc32)n2ccc3ccccc3c12 | 43.4% |
| COc1cc(C2CC(c3ccc(C)cc3)=NN2C=O)ccc1OCCN(C)C (stereo not given) | 93.1% |
| COc1ccc(OC)c(C(=O)c2oc3ccc(Br)cc3c2N)c1 | 23.6% |
| COc1ccc(NC(=O)CSc2nc3ccc(Cl)cc3c(=O)n2-c2ccccc2C(F)(F)F)c(OC)c1OC | 79.6% |
| OCCOSCCO | 98.2% |
| Cn1cc(-c2noc(C(=O)c3cn(C)c4ncc(Br)cc34)n2)c2ccccc21 | 111% |
| COc1ccc(/C=C\c2cc(OC)c(OC)c(OC)c2)cc1OC(=O)c1cccc(Cn2cc(CCOC(=O)[C@H](N)Cc3cn(C)c4ccccc34)nn2)c1 | 13.9% |
| CCCCCCCCNC(=O)C(C)C | 85.4% |
| O=C1c2ccccc2C(=O)c2c(NCCN=Cc3c(O)ccc4ccccc34)cccc21 | 84.5% |
| CCCCn1c(=O)c(-c2cc(-c3ccc(Cl)cc3)nc(-c3ccc(Cl)cc3)c2)cc2ccc(Cl)cc21 | 95% |
| Clc1cccc(Nc2ncnc3ccc(-c4cncc(-n5cnnn5)c4)cc23)c1 | -31.6% (active) |
| COc1cc2ncnc(Nc3ccc(F)c(Cl)c3)c2cc1NC(=O)/C=C/CN1CCCCC1 | -82.2% (active) |
| O=C(Oc1ccccc1)c1cc(O)c(O)c(O)c1 | 71.7% |
| CSC(=N\N=C\c1ccc(N(C)C)cc1)/N=C/N(C)C | 83.5% |
| CN1C(=O)/C(=C/c2ccc(C(=O)Nc3ncc(Cc4ccc(Cl)cc4)s3)cc2)SC1=S | 25.2% |
| Brc1ccc(SSc2ccc(Br)cc2)cc1 | 87% |
| Oc1cc(/C=C/c2nc(N3CCOCC3)c3cc(Cl)c(Cl)cc3n2)cc(O)c1O | 85% |
| O=C(Oc1ccccc1)c1ccccc1Cl | 102% |

| SMILES | growth |
| --- | --- |
| NC(=S)NN=C1CCCCC1 | 26.4% |
| O=C(CCN1CCCC1)Nc1ccc2c(NCCCc3ccccc3)c3ccccc3nc2c1 | -38.5% (active) |
| O=C(NNc1ccc(-c2ccccc2)nn1)c1ccccc1 | 103% |
| COC(=O)c1cc(-c2ccc(C)cc2)n(C(=O)CSc2nc3sc(C(N)=O)c(C)c3c(=O)n2Cc2ccccc2)n1 | 107% |
| Clc1ccc(C2=NN(c3ccccc3)[C@H](c3cn(-c4ccccc4)nc3-c3ccccc3)C2)cc1 | 109% |
| CC1(C)OC2OC3C(CN)OC(c4ccccc4)OC3C2O1 (stereo not given) | 116% |
| O=C(NNC(=O)N1c2ccccc2C=Cc2ccccc21)c1ccc2ccccc2c1 | 87.7% |
| CCOC(=O)C1=C(c2ccccc2)N=c2s/c(=C/c3ccc(Br)cc3)c(=O)n2C1c1ccc(O)cc1 (stereo not given) | 83.7% |
| Cc1cc(NS(=O)(=O)c2ccc(NC(=O)COc3ccc(-c4cc5ccccc5[nH]4)cc3)cc2)no1 | -0.467% (active) |
| O=[N+]([O-])c1ccc2[nH]cc(-c3c4ccccc4cc4[nH]c5ccc([N+](=O)[O-])cc5c34)c2c1 | 23.9% |
| COc1ccc(CCN2CCC(CN(C)Cc3cnn(-c4ccccc4)c3)CC2)cc1 | 19% |
| COc1cc2ncnc(NC3CCC(O)CC3)c2cc1OC (stereo not given) | 96.7% |
| Cc1cc(C(=O)O)c(C)n1-c1cccc(C(=O)O)c1 | 70.1% |
| COc1ccccc1C(=O)Nc1cccc(-c2cc(=O)c3c(OC)c(OC)c(OC)cc3o2)c1 | 39.2% |
| CC(C)=CCC[C@](C)(O)C1CC[C@]2(C)[C@@H]1CC[C@@H]1[C@@]3(C)CC/C(=N\OCCC#N)C(C)(C)[C@@H]3CC[C@]12C (stereo not given in full) | 83.2% |
| CCCCCN1C(=O)CCC1=O | 108% |
| Cc1ccc(-c2csc(NC(=O)c3ccccc3CN3C(=O)c4ccccc4C3=O)n2)cc1 | 92.1% |
| Brc1ccc2[nH]cc(-c3nonc3-c3c[nH]c4ccccc34)c2c1 | 62.9% |
| O=C(Cc1cccc2ccccc12)N/N=C/c1ccc2c(c1)CCC2 | 72.3% |
| O=C1NN(c2ccccc2)C(c2cccnc2)=N/C1=C\c1cccnc1 | 90% |
